Experimental findings from PubChem BioAssay (NCI) are described below.

Some test systems named below: DU-145 prostate; MALME-3M melanoma; MDA-MB-231 breast; RXF 393 renal; SF-268 CNS; SF-295 CNS; SF-539 CNS; UACC-257 melanoma; M14 melanoma.
Assay in all cases: NCI-60 one-dose screen, 48 h (100 = growth as untreated, 0 = no growth, -100 = all killed)
Common to all, as to details: 10 µM unless noted

This is part of a sample that, as a whole, favours compounds with a hit. Of some 83,000 tested, about 20% had one in any assay.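 Note: values are percent growth. 100 is the growth of untreated cells, values between 100 and 0 indicate rising inhibition; between -100 and 0 indicates cell death.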 A number with no mark means an inactive call. The source made the active and inactive calls. How the source made its calls: active means growth percent below 10; inactive means the rest.

Regarding `O=C1/C(=C/c2ccccc2O)N=C2SCCCN12`, the growth is 103% with DU-145 prostate; 95.1% in the test on MALME-3M melanoma; 78.8% in the test on MDA-MB-231 breast; 112% in the test with RXF 393 renal; 99.5% in the test with SF-268 CNS; 98.6% in the test on SF-295 CNS. Further, the figures for the growth in the test with SF-539 CNS, with UACC-257 melanoma and in the test on M14 melanoma were 95.4%, 103% and 102%, respectively.

With `CN(C)c1ccc(N=Nc2ccccn2)c(O)c1`, the growth in the test on DU-145 prostate was 21.6%; in the test with MALME-3M melanoma, 13.8%; in the test with MDA-MB-231 breast, 36.7%; in the test with RXF 393 renal, 46.3%; in the test with SF-268 CNS, 14.6%; in the test on SF-295 CNS, 19.9%. The growth is 0.733% (active) in the test with SF-539 CNS, -9.35% (active) with UACC-257 melanoma and -2.06% (active) with M14 melanoma.

As to `CCN1CCN(c2nc(NCCCNc3ccnc4cc(Cl)ccc34)c3ccccc3n2)CC1`, the growth with DU-145 prostate was 39.5%; in the test with MALME-3M melanoma, -73.5% (active); in the test on MDA-MB-231 breast, -10.8% (active); in the test with RXF 393 renal, 5.38% (active); in the test with SF-268 CNS, 55.1%; with SF-295 CNS, 22.7%. The growth in the test on SF-539 CNS was -74.4% (active); with UACC-257 melanoma, -82.8% (active); in the test on M14 melanoma, -87% (active).

Take `COc1ccc2c(c1)C(=O)/C(=C/c1cccnc1)CC2`: the growth in the test on DU-145 prostate is 97%; in the test on MALME-3M melanoma, 106%; with MDA-MB-231 breast, 87.7%; in the test with RXF 393 renal, 109%; with SF-268 CNS, 94.2%; in the test with SF-295 CNS, 84.2%. Besides, the growth in the test with SF-539 CNS is 90.5%; in the test on UACC-257 melanoma, 108%; in the test with M14 melanoma, 102%.

For the molecule `Clc1ccc2c(NCCNc3nc(N4CCCCC4)nc4ccccc34)ccnc2c1`, the growth was 26.4% with DU-145 prostate; -79.8% (active) in the test on MALME-3M melanoma; -85% (active) with MDA-MB-231 breast; -40.2% (active) in the test with RXF 393 renal; 2.98% (active) with SF-268 CNS; -81.3% (active) with SF-295 CNS. In addition, the values for the growth in the test on SF-539 CNS, in the test with UACC-257 melanoma and with M14 melanoma were -83.6% (active), -70.2% (active) and -79.7% (active), respectively.

In the case of `CC(=O)c1cc2c(N)c(C(=O)Nc3ccccc3)sc2nc1C`, the growth was 75.5% in the test with DU-145 prostate; 89.2% in the test on MALME-3M melanoma; 85.1% in the test on MDA-MB-231 breast; 85.1% with RXF 393 renal; 93.1% in the test with SF-268 CNS; 64.2% in the test on SF-295 CNS. Further, the results for the growth with SF-539 CNS, in the test with UACC-257 melanoma and in the test on M14 melanoma were 72.5%, 68.4% and 43.5%, respectively.

With `COc1ccc(N=Nc2nccs2)c(O)c1`, the growth was 51.3% in the test on DU-145 prostate; 92.1% in the test with MALME-3M melanoma; 35.8% in the test with MDA-MB-231 breast; 52.7% in the test on RXF 393 renal; 26.4% in the test on SF-268 CNS; 95% in the test on SF-295 CNS. For the same molecule, the growth is 40.2% in the test on SF-539 CNS, 85.3% with UACC-257 melanoma and 59.6% in the test with M14 melanoma.

Regarding `CCOc1ccc(-n2nc(C(=O)Nc3cc(OC)c(OC)c(OC)c3)nc2-c2cc(OC)c(OC)c(OC)c2)cc1`, the growth is 99.1% in the test on DU-145 prostate; 85.2% with MALME-3M melanoma; 50.5% in the test with MDA-MB-231 breast; 83.8% in the test with RXF 393 renal; 92.1% in the test with SF-268 CNS; 95.9% with SF-295 CNS. Besides, the growth was 87.8% in the test with SF-539 CNS, 93.1% with UACC-257 melanoma and 91.5% in the test on M14 melanoma.

As to `CCc1c(Nc2ccccc2C)nc(N)[nH]c1=O`, the growth in the test with DU-145 prostate was 111%; with MALME-3M melanoma, 102%; with MDA-MB-231 breast, 114%; in the test with RXF 393 renal, 112%; with SF-268 CNS, 101%; in the test with SF-295 CNS it was 105%. Besides, the growth in the test on SF-539 CNS was 103%; in the test with UACC-257 melanoma it was 115%; in the test with M14 melanoma it was 106%.

For `COc1ccc(-c2nc(SCC(=O)Nc3ccc(C(=O)/C=C/c4ccc(Cl)cc4)cc3)[nH]c(=O)c2C#N)cc1`, the growth is 103% with DU-145 prostate; 95.4% in the test on MALME-3M melanoma; 38.1% in the test with MDA-MB-231 breast; 97.3% with RXF 393 renal; 102% in the test with SF-268 CNS; 98.5% with SF-295 CNS. Also, the results for the growth with SF-539 CNS, in the test with UACC-257 melanoma and with M14 melanoma were 85.8%, 102% and 77.9%, respectively.

As for `COc1cc(-c2nn(-c3ccc(Br)cc3)cc2C(=O)O)ccc1O`, the growth in the test with DU-145 prostate is 103%; in the test on MALME-3M melanoma, 110%; with MDA-MB-231 breast, 126%; with RXF 393 renal, 109%; with SF-268 CNS, 87.8%; with SF-295 CNS, 101%. Also, the growth in the test with SF-539 CNS was 128%; in the test on UACC-257 melanoma, 107%; in the test on M14 melanoma, 102%.

Consider `O=c1ccccc(-c2ccc(Br)cc2)c1O`, for which the growth in the test with DU-145 prostate was 20.3%; with MALME-3M melanoma, 10.6%; in the test on MDA-MB-231 breast, 32.9%; in the test with RXF 393 renal, 46.2%; in the test with SF-268 CNS, 12.8%; in the test on SF-295 CNS, 17.9%. Moreover, the growth was -0.947% (active) in the test on SF-539 CNS, 1.13% (active) in the test with UACC-257 melanoma and -10.8% (active) in the test on M14 melanoma.

With `NC(=NCCCOc1ccc(Cl)cc1)Nc1ccc(C(F)(F)F)cc1`, the growth in the test on DU-145 prostate was 20.4%; in the test with MALME-3M melanoma, -49.3% (active); with MDA-MB-231 breast, 10.1%; with RXF 393 renal, 71.4%; with SF-268 CNS it was 46%; with SF-295 CNS it was 43.9%. Also, the growth is 48.7% in the test with SF-539 CNS, 11.7% with UACC-257 melanoma and -47.8% (active) with M14 melanoma.

Regarding `COc1cccc(-c2nc(SCC(=O)Nc3ccc(C(=O)/C=C/c4ccc(OC)c(OC)c4)cc3)[nH]c(=O)c2C#N)c1`, the growth in the test with DU-145 prostate is 89.4%; with MALME-3M melanoma, 97.4%; with MDA-MB-231 breast it was 67.6%; in the test with RXF 393 renal it was 85.2%; with SF-268 CNS, 82.9%; with SF-295 CNS it was 94.5%. For the same molecule, the growth with SF-539 CNS was 86.2%; in the test with UACC-257 melanoma, 97.4%; with M14 melanoma, 100%.
